Structures are written as SMILES. “And” between values parts separate entries of the source, which are not always exact repeats. Equal values may be shown once. Inconclusive results are not listed. A call without a number means that no potency is given here. The source made the active and inactive calls. Calls follow the shape of the dose curve; as a rule, active = well fitted curve in the direction sought with a large enough effect; inconclusive = small, poorly fitted or top-dose-only effect, or another doubt; inactive = no such curve, though single readings can be large; an effect the other way counts as inactive or inconclusive.
Potency is read from the fitted curve at half-maximal effect.

The first assay is described as follows: Identifying Small Molecule Inhibitors of Pancreatic Cancer Stem Cells (Panc1, Adherent) (AID 1259362). The settings on record: Potency: viability; series mostly up to 46.1 µM. Put shortly: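 Endpoint: ATP-based luminescence, 48 h drug exposure. Bortezomib at 9.2 uM final as full-kill control; DMSO vehicle as negative control; activity normalized between vehicle and cell-free wells.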
For `COc1cccc2cc(-c3nc(C4CCC(C(=O)O)CC4)n4ncnc(N)c34)[nH]c12` (stereo unspecified), the Potency result is “inactive”. Regarding `COc1cc2nccc(Oc3ccc(NC(=O)NC4CC4)c(Cl)c3)c2cc1C(N)=O`, the Potency entry was “inactive”.

Take `CC(=O)NC(C)c1ccc(Oc2ccc(OC(C)C)cc2)cc1` (stereo unspecified): the Potency is 4.69 µM (active).

For the molecule `Cc1c(C)c2c(c(C)c1O)CCC(C)(COc1ccc(CC3SC(=O)NC3=O)cc1)O2` (stereo unspecified), the Potency result was “inactive”. Take `COc1ccc2c3n(c(=NC(=O)c4cccnc4)nc2c1OC)CCN3`: the Potency was 2.35 µM (active).

With `NC(=O)C1CCCc2c1[nH]c1ccc(Cl)cc21` (stereo unspecified), the Potency entry is “inactive”. As for `O=C1CCCC2=C1C(c1[nH]ncc1Cl)N=C(Nc1nc3ccccc3o1)N2` (stereo unspecified), the Potency entry is “inactive”. Regarding `O=C(O)c1ccc(-c2c[nH]c3ccc(-c4ccccc4)cc23)cc1C1CCCC1`, the Potency entry is “inactive”.

A further assay can be described thus: P-glycoprotein substrates identified in KB-3-1 adenocarcinoma cell line, qHTS therapeutic library screen (AID 1346986). Also: nearly all actives have a fitted effect of over 60% in size.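 Also: potency is for cytotoxicity meaning loss of cell viability.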 The conditions noted are these: KB-3-1 parental cells viability, CellTiter-Glo, 72 h; series mostly up to 44.5 µM. The essentials: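 72 h cell-killing screen, 500 cells/well, CellTiter-Glo luminescence. Paired lines KB-3-1/KB-8-5-11; P-gp dependence checked by tariquidar co-treatment and HEK-293 MDR-19 versus empty-vector cells.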
Consider `COc1ccc(-c2oc3cc(OC)ccc3c2C(=O)c2ccc(C#N)cc2)cc1`, for which the Potency entry was “inactive”. Still for that read-out and setting: the same measure for `COc1cccc2cc(-c3nc(C4CCC(C(=O)O)CC4)n4ncnc(N)c34)[nH]c12` (stereo unspecified): 1.3 µM (active). Consider `CC1(C)SCCN(S(=O)(=O)c2ccc(OCC#CCO)cc2)[C@@H]1C(=O)NO`, for which the Potency entry is “inactive”. Regarding `COc1cc2nccc(Oc3ccc(NC(=O)NC4CC4)c(Cl)c3)c2cc1C(N)=O`, the Potency entry is “inactive”. Same read-out and setting: the same measure for `Cc1cc(SCc2sc(-c3ccc(C(F)(F)F)cc3)nc2C)ccc1OCC(=O)O`: “inactive”.

As for `COc1cc(F)c(F)c(Nc2ccc(I)cc2F)c1NS(=O)(=O)C1(C[C@H](O)CO)CC1`, the Potency entry is “inactive”. Turning to `CCN(CC)CCCC(C)Nc1nc(C)cc(Nc2ccc3nc(C)cc(N)c3c2)n1` (stereo unspecified), the Potency entry is “inactive”. As to `O=C(C=Cc1ccc(/C=C/C(=O)Nc2ccc(C3=NCCN3)cc2)cc1)Nc1ccc(C2=NCCN2)cc1`, the Potency entry is “inactive”. For `CCCc1nn(C)c2c(=O)[nH]c(-c3cc(S(=O)(=O)N4CCN(C)CC4)ccc3OCC)nc12`, the Potency entry was “inactive”. With `Cc1n[nH]c(C)c1Cc1sc2c(c1C(=O)N1C[C@H](O)CO1)c(=O)n(C)c(=O)n2CC(C)C`, the Potency result is “inactive”. Consider `CC(C)(Sc1ccc(CCN(CCCCC2CCCCC2)C(=O)NC2CCCCC2)cc1)C(=O)O`, for which the Potency result is “inactive”. Turning to `O=C1CCCC2=C1C(c1[nH]ncc1Cl)N=C(Nc1nc3ccccc3o1)N2` (stereo unspecified), the Potency result was “inactive”.

The nature of another assay: P-glycoprotein substrates identified in KB-8-5-11 adenocarcinoma cell line, qHTS therapeutic library screen (AID 1346987). Also: nearly all actives have a fitted effect of over 65% in size. The settings on record: KB-8-5-11 (P-gp overexpressing) viability, CellTiter-Glo, 72 h; series mostly up to 44.5 µM. Put shortly: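 Luminescence from CellTiter-Glo, read 5 min after addition, quantified survival of KB-8-5-11 (P-gp-overexpressing) cells exposed to compounds for 72 h. AC50 was derived from concentration-response curves.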
On the technique in general: qHTS replaces the single test concentration by a dilution series.
Take `COc1ccc(-c2oc3cc(OC)ccc3c2C(=O)c2ccc(C#N)cc2)cc1`: the Potency entry was “inactive”.

Turning to `COc1cccc2cc(-c3nc(C4CCC(C(=O)O)CC4)n4ncnc(N)c34)[nH]c12` (stereo unspecified), the Potency was 296 nM (active) and 1.46 µM (active) and 1.3 µM (active). With `CS(=O)(=O)c1ccc(C(=O)Nc2ccc(Cl)c(-c3ccccn3)c2)c(Cl)c1`, the Potency result is “inactive”. Take `Cc1cc(Nc2nc(N[C@@H](C)c3ncc(F)cn3)ncc2Cl)n[nH]1`: the Potency was 16.6 µM (active) and 1.03 µM (active).

Consider `CC1(C)SCCN(S(=O)(=O)c2ccc(OCC#CCO)cc2)[C@@H]1C(=O)NO`, for which the Potency entry was “inactive”. Still for that read-out and setting: the same measure for `COc1cc2nccc(Oc3ccc(NC(=O)NC4CC4)c(Cl)c3)c2cc1C(N)=O`: “inactive”; for `CC(=O)NC(C)c1ccc(Oc2ccc(OC(C)C)cc2)cc1` (stereo unspecified): “inactive”; for `Nc1nccc(-c2ccc3noc(-c4ccc(Cl)cc4)c3c2)n1`: “inactive”. As for `Cc1cc(SCc2sc(-c3ccc(C(F)(F)F)cc3)nc2C)ccc1OCC(=O)O`, the Potency result was “inactive”. With `COc1cc(F)c(F)c(Nc2ccc(I)cc2F)c1NS(=O)(=O)C1(C[C@H](O)CO)CC1`, the Potency entry is “inactive”. Turning to `CC1(C)CNc2cc(NC(=O)c3cccnc3NCc3ccncc3)ccc21`, the Potency result is “inactive”. Take `CC(C)OC(=O)C1=CN(C(=O)c2ccc(F)c(F)c2)CC(C)(C)c2c1[nH]c1ccccc21`: the Potency result is “inactive”.

Regarding `Cc1c(C)c2c(c(C)c1O)CCC(C)(COc1ccc(CC3SC(=O)NC3=O)cc1)O2` (stereo unspecified), the Potency entry is “inactive”.

On to `COc1ccc2c3n(c(=NC(=O)c4cccnc4)nc2c1OC)CCN3`, for which the Potency was 0.651 µM (active).

Turning to `NC(=O)c1ccc(I)c([N+](=O)[O-])c1`, the Potency result was “inactive”. On to `CCOc1cc(C=C2C(=O)N(c3ccccc3)N=C2C)cc(Cl)c1OCC(=O)OC`, for which the Potency entry was “inactive”.

For the molecule `CS(=O)(=O)c1cccc(CNc2nc(Nc3ccc4c(c3)CCC(=O)N4)ncc2C(F)(F)F)c1`, the Potency entry is “inactive”. `COc1ccc2nc(S(=O)Cc3ncc(C)c(OC)c3C)[nH]c2c1` (stereo unspecified): the Potency entry is “inactive”. For `COc1nc(-c2ccc3c(c2)OCO3)n(-c2ccc(NC(=O)CSc3ccccc3)cc2)n1`, the Potency entry was “inactive”. On to `Cc1[nH]c(=O)c(C#N)cc1-c1ccc2nccn2c1`, for which the Potency result is “inactive”.

For `CCN(CC)CCCC(C)Nc1nc(C)cc(Nc2ccc3nc(C)cc(N)c3c2)n1` (stereo unspecified), the Potency result is “inactive”. Turning to `O=C(C=Cc1ccc(/C=C/C(=O)Nc2ccc(C3=NCCN3)cc2)cc1)Nc1ccc(C2=NCCN2)cc1`, the Potency result is “inactive”. As for `CCCc1nn(C)c2c(=O)[nH]c(-c3cc(S(=O)(=O)N4CCN(C)CC4)ccc3OCC)nc12`, the Potency is 13.2 µM (active). As to `Cc1n[nH]c(C)c1Cc1sc2c(c1C(=O)N1C[C@H](O)CO1)c(=O)n(C)c(=O)n2CC(C)C`, the Potency result is “inactive”.

For `CC(C)(Sc1ccc(CCN(CCCCC2CCCCC2)C(=O)NC2CCCCC2)cc1)C(=O)O`, the Potency entry was “inactive”. As for `Cc1c(CCOc2ccc(C(=O)O)cc2)c2cc(Cl)ccc2n1C(c1ccccc1)c1ccccc1`, the Potency result is “inactive”. Take `OC(CN1CCC(Cc2ccc(F)cc2)CC1)c1ccc(Cl)cc1` (stereo unspecified): the Potency result was “inactive”. Turning to `Cc1cc(C=c2sc3nc4ccccc4n3c2=O)c(C)n1-c1ccccc1`, the Potency result was “inactive”. Consider `CC(C)C[C@H](NC(=O)[C@@H](O)[C@H](N)Cc1ccccc1)C(=O)O`, for which the Potency was 23.5 µM (active). Still for that read-out and setting: the same measure for `CC(c1cc2ccccc2s1)N(O)C(N)=O` (stereo unspecified): “inactive”; for `NC(=O)C1CCCc2c1[nH]c1ccc(Cl)cc21` (stereo unspecified): “inactive”. Regarding `O=C1CCCC2=C1C(c1[nH]ncc1Cl)N=C(Nc1nc3ccccc3o1)N2` (stereo unspecified), the Potency result is “inactive”.

With `CS(=O)(=O)Oc1ccc2c(NC(N)=O)c(C(=O)c3ccc(Cl)cc3Cl)oc2c1`, the Potency entry is “inactive”. Still for that read-out and setting: with `Cc1cnc(Nc2ccc(OCCN3CCCC3)cc2)nc1Nc1cccc(S(=O)(=O)NC(C)(C)C)c1` the entry was “inactive”; with `N#Cc1ccc(C(c2ccc(C#N)cc2)n2cncn2)cc1`, “inactive”; with `C[C@]12CC[C@H](O)CC1=CC[C@@H]1[C@H]2CC[C@]2(C)C(c3cccnc3)=CC[C@H]12`, “inactive”.

The record behind these values is PubChem BioAssay (NCATS).
